Activity calls are given as the source filed them. Calls follow the shape of the dose curve; as a rule, active = well fitted activation curve with a large enough effect; inconclusive = small, poorly fitted or top-dose-only effect; inactive = flat fitted curve, though single readings scatter.
Test: Confirmation and Secondary Assay for Modulators of Hemoglobin Beta Chain Splicing at IVS2 705 locus (AID 930)
Conditions: HeLa EGFP-705 splicing reporter, GFP fluorescence, 48 h; series mostly up to 46.1 µM
Excerpt: NIH Chemical Genomics Center [NCGC] NIH Molecular Libraries Screening Centers Network [MLSCN] MLSCN Grant: 1 X01 MH080684-01 PI Name: Dr. Ryszard Kole NCGC Assay Overview: Modulation of Alternative Splicing as Therapy Abnormal splicing is associated with a number of diseases, including cancer and genetic diseases such as cystic fibrosis, muscular dystrophy and beta-thalassemia. Alteration of disease associated splicing patterns provides a promising target for treatment. […] Mutations in the second intron of the b-globin gene at positions 654 or 705 are clinically relevant and cause mis-splicing which results in an out of frame gene product. […] EGFP-705 HeLa Cells as screen system. HeLa cell lines were stably transfected with a construct in which the EGFP (enhanced green fluorescent protein) cDNA was interrupted by the second intron of the beta-globin gene (IVS2-705). The ISV2 intron contains mutations which cause mis-splicing of EGFP and premature termination of EGFP which results in a nonfluorescent protein product. […] Expression of the transgene was driven by the CMV promoter. We concluded that a low molecular weight compound, which restored correct splicing of intron 2 would also generate functional EGFP protein, resulting in a fluorescent signal. Thus, the HeLa cells that express the EGFP-705 construct can be used for validation of splice site specificity of compounds identified in primary screening of the ISV2 654 construct.
NCGC Assay Protocol Summary: Confirmatory Screening. Freshly thawed HeLa EGFP-705 cells were seeded in 5 ul of optimem media (Invitrogen) containing 2 % fetal calf serum (Hyclone) and 1x penicillin/streptomycin (Invitrogen) at a concentration of 500 cells per well in 1536-well plates. Cells were incubated overnight at 37C in 5% CO2. The next day, cells were treated with DMSO, 500 nM antisense ISV2 654 PNA control oligo, or library compound and allowed to grow at 37C in 5% CO2 for 2 days. The PNA oligo blocked the mutation site in the intron and allowed proper (wild type) splicing to occur, resulting in full length EGFP expression and also allowed for optimization of the assay parameters. Plates were read in the Acumen Explorer (TTP Labtech) using 488 nm laser excitation and 500-520 nm emission PMT filter in a 1 x 8 uM capture mode. Fluorescnet objects ranging in size from 5 to 250 uM were measured and the total peak GFP intensity for each well was used for data analysis. Keywords: Thalassemia, beta-thalassemia, beta-globin, EGFP, ISV2 654, ISV2 705, SSO, PNA, antisense, splicing, MLSMR, MLSCN, NIH Roadmap, qHTS, NCGC

SMILES	outcome
Cc1ccc(Cl)c(Nc2ccccc2C(=O)O)c1Cl	inactive
CCn1nc(C(=O)O)c(=O)c2cc3c(cc21)OCO3	inactive
CCCCNc1ccc(C(=O)OCCN(C)C)cc1	inactive
CN(C)C(=O)Oc1cccc([N+](C)(C)C)c1	inactive
Cc1ccc(/C(=C\CN2CCCC2)c2ccccn2)cc1	inactive
FC(F)(F)c1ccccc1-n1ccnc1	inactive
Cc1scc2c1N(C(=O)CN1CCN(C)CC1)c1ccccc1NC2=O	inactive
Nc1nc(N)c2nc(-c3ccccc3)c(N)nc2n1	inactive
CCCNC(C)C(=O)Nc1ccccc1C (stereo not given)	inactive
Cc1ccc(S(=O)(=O)NC(=O)NN2CCCCCC2)cc1	inactive
CC(C)COCC(CN(Cc1ccccc1)c1ccccc1)N1CCCC1 (stereo not given)	inactive
CCCN(CCC)C(=O)C(CCC(=O)O)NC(=O)c1ccccc1 (stereo not given)	inactive
CCn1cc(C(=O)O)c(=O)c2cc3c(cc21)OCO3	inactive
Cc1nc2ccccn2c(=O)c1CCN1CCC(C(=O)c2ccc(F)cc2)CC1	inactive
CCCCNC(=O)NS(=O)(=O)c1ccc(C)cc1	inactive
CCN(CC)CCNC(=O)c1cc(S(C)(=O)=O)ccc1OC	inactive
CCCN(CCC)CCc1cccc2c1CC(=O)N2	inactive
C[n+]1cc2c3c(ccc2c2ccc4cc5c(cc4c21)OCO5)OCO3	inactive
C[N+](C)(C)CCOC(N)=O	inactive
CCN(CC)CCOCCOC(=O)C1(c2ccccc2)CCCC1	inactive

SMILES	outcome
CN(C)C(=O)Oc1ccc[n+](C)c1	inactive
CN1CCN(C2=Nc3ccccc3Oc3ccc(Cl)cc32)CC1	inactive
c1ccc2c(c1)CCCC2C1=NCCN1 (stereo not given)	inactive
NC(=O)N1c2ccccc2C=Cc2ccccc21	inactive
CCN(CC)CC(=O)Nc1c(C)cccc1C	inactive
CN1CCN(CC(=O)N2c3ccccc3C(=O)Nc3cccnc32)CC1	inactive
COCCc1ccc(OCC(O)CNC(C)C)cc1 (stereo not given)	inactive
Nc1c2c(nc3ccccc13)CCCC2O (stereo not given)	inactive
Fc1ccc(C(c2ccc(F)cc2)N2CCN(C/C=C/c3ccccc3)CC2)cc1	inactive
CC1=NS(=O)(=O)c2cc(Cl)ccc2N1	inactive
CN(C)CCCN1c2ccccc2Sc2ccccc21	inactive
COC(=O)C1=C(C)NC(C)=C(C(=O)OCCN(C)Cc2ccccc2)C1c1cccc([N+](=O)[O-])c1 (stereo not given)	inactive
CCN(CC)CCNC(=O)c1ccc(NC(C)=O)cc1	inactive
CC(C)NCC(O)c1cc(O)cc(O)c1 (stereo not given)	inactive
CN(C)CCCN1c2ccccc2Sc2ccc(C(F)(F)F)cc21	inactive
CN=C(NC#N)NCCSCc1nc[nH]c1C	inactive
O=C(O)CCCCCCCC(=O)O	inactive
OC(CCN1CCCCC1)(c1ccccc1)C1CCCCC1 (stereo not given)	inactive
CNCCCN1c2ccccc2CCc2ccccc21	inactive
CN(C)CCOC(=O)COc1ccc(Cl)cc1	inactive
